# According to PubChem BioAssay (NCATS):
# Values joined by “and” are separate entries in the source; they are usually repeats but may differ in a detail not shown here. Identical values can stand only once. Inconclusive results are not listed. A call without a number means that no potency is given here. Active and inactive are the calls of the source. Calls follow the shape of the dose curve; as a rule, active = well fitted curve in the direction sought with a large enough effect; inconclusive = small, poorly fitted or top-dose-only effect, or another doubt; inactive = no such curve, though single readings can be large; an effect the other way counts as inactive or inconclusive.
# How the values were obtained:
# [1] = qHTS of pediatric cancer cell lines to identify multiple opportunities for drug repurposing: Primary screen for control Hh wild type fibroblast cells (AID 1347106);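 also: series mostly up to about 46 µM; a drop in luminescence marks cytotoxicity and a rise apparent proliferation; nearly all actives have a fitted effect of over 55% in size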
# In short: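 Viability after 48 h compound treatment at 37C, 500-1,000 cells/well, read as ATP luminescence with CellTiter-Glo. Primary screens used 11-point (MIPE, 0.78 nM-46 µM) or 8-point (NPC, 0.59 nM-46 µM) final concentrations; follow-up screens used 11-point dilutions.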
# [2] = qHTS of pediatric cancer cell lines to identify multiple opportunities for drug repurposing: Primary screen for Rh41 cells (AID 1347108); also: nearly all actives have a fitted effect of over 70% in size; also: potency is read from the fitted curve at half-maximal effect
# In short: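 Readout: CellTiter-Glo luminescence, 48 h treatment. Controls DMSO (neutral) and bortezomib 2.3 µM final (positive). Potency and efficacy taken from primary-screen concentration-response curves.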
# [3] = qHTS of pediatric cancer cell lines to identify multiple opportunities for drug repurposing: Primary screen for Rh30 cells (AID 1347107); also: nearly all actives have a fitted effect of over 75% in size; also: potency is read from the fitted curve at half-maximal effect
# In short: (§1)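 Cells (500-1,000/well) rested 5 h, then received compounds for 48 h; metabolically active cells were measured by CellTiter-Glo luminescence. Final concentrations spanned up to 46 µM (MIPE, 11-point) or 0.59 nM-46 µM (NPC, 8-point) in primary screens, 11-point in follow-ups.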
# [4] = qHTS of pediatric cancer cell lines to identify multiple opportunities for drug repurposing: Confirmatory screen for A673 cells (AID 1347110);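 also: cells exposed to compound for 48 h before the viability read; nearly all actives have a fitted effect of over 65% in size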; also: potency is read from the fitted curve at half-maximal effect
# In short: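 qHTS titration format: primary MIPE 0.78 nM-46 µM (11 pts), NPC 0.59 nM-46 µM; confirmation 11 pts. 48 h, CTG luminescence.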
# [5] = qHTS of pediatric cancer cell lines to identify multiple opportunities for drug repurposing: Confirmatory screen for BT-12 cells (AID 1347112); also: nearly all actives have a fitted effect of over 55% in size; also: potency is read from the fitted curve at half-maximal effect
# In short: as §1
# [6] = qHTS of pediatric cancer cell lines to identify multiple opportunities for drug repurposing: Confirmatory screen for LAN-5 cells (AID 1347113); also: nearly all actives have a fitted effect of over 65% in size; also: potency is read from the fitted curve at half-maximal effect
# In short: as §1
# [7] = qHTS of pediatric cancer cell lines to identify multiple opportunities for drug repurposing: Confirmatory screen for NB-EBc1 cells (AID 1347115);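 also: cells exposed to compound for 48 h before the viability read; nearly all actives have a fitted effect of over 45% in size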; also: potency is read from the fitted curve at half-maximal effect
# In short: as §1
# [8] = qHTS of pediatric cancer cell lines to identify multiple opportunities for drug repurposing: Confirmatory screen for SJ-GBM2 cells (AID 1347116); also: nearly all actives have a fitted effect of over 60% in size; also: potency is read from the fitted curve at half-maximal effect
# In short: (§2)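 Viability measured as metabolically active cells via CellTiter-Glo luminescence following 48 hours of compound exposure, 11-point dilutions in confirmatory testing. 500-1,000 cells/well plated 5 hours before dosing; controls were DMSO and 2.3 µM bortezomib.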
# [9] = qHTS of pediatric cancer cell lines to identify multiple opportunities for drug repurposing: Confirmatory screen for DAOY cells (AID 1347114); also: nearly all actives have a fitted effect of over 65% in size; also: potency is read from the fitted curve at half-maximal effect
# In short: as §2
# [10] = qHTS of pediatric cancer cell lines to identify multiple opportunities for drug repurposing: Confirmatory screen for NB1643 cells (AID 1347109); also: nearly all actives have a fitted effect of over 45% in size
# In short: as §1
smiles,measurement,setting,value
Cc1c(CCOc2ccc(C(=O)O)cc2)c2cc(Cl)ccc2n1C(c1ccccc1)c1ccccc1,Potency,[1],inactive
same,Potency,[2],inactive
CCN(CC)CCCC(C)Nc1nc(C)cc(Nc2ccc3nc(C)cc(N)c3c2)n1 (stereo not given),Potency,[3],inactive
same,Potency,[2],inactive
Cc1cccc(-c2nn(C(=S)Nc3ccccc3)cc2-c2ccnc3ccccc23)n1,Potency,[3],inactive
same,Potency,[2],inactive
Nc1nccc(-c2ccc3noc(-c4ccc(Cl)cc4)c3c2)n1,Potency,[3],inactive
same,Potency,[2],inactive
O=S(=O)(N=Cc1c(O)ccc2ccccc12)c1cccs1,Potency,[3],inactive
same,Potency,[2],3.72 µM (active)
CN(C)C(=O)c1ccc(S(=O)(=O)c2ccc(NC(=O)[C@@](C)(O)C(F)(F)F)c(Cl)c2)cc1,Potency,[3],inactive
CNC(=O)c1ccccc1Sc1ccc2c(/C=C/c3ccccn3)n[nH]c2c1,Potency,[3],inactive
C#Cc1cccc(Nc2ncnc3cc(OCCOC)c(OCCOC)cc23)c1,Potency,[3],inactive
same,Potency,[2],11.8 µM (active)
Cn1cnc2c(F)c(Nc3ccc(Br)cc3Cl)c(C(=O)NOCCO)cc21,Potency,[1],inactive
same,Potency,[2],14.8 µM (active)
same,Potency,[4],inactive
same,Potency,[5],inactive
same,Potency,[6],inactive
same,Potency,[7],inactive
CC(C)(Sc1ccc(CCN(CCCCC2CCCCC2)C(=O)NC2CCCCC2)cc1)C(=O)O,Potency,[3],inactive
O=C(Nc1ccc(F)c(C(F)(F)F)c1)Nc1nnc(-c2ccncc2)s1,Potency,[1],inactive
same,Potency,[2],inactive
CCN(c1ccccc1)c1cc(NC)[n+](C)c(C)n1,Potency,[3],inactive
same,Potency,[2],inactive
CC(C)C[C@H](NC(=O)[C@@H](O)[C@H](N)Cc1ccccc1)C(=O)O,Potency,[1],inactive
same,Potency,[2],23.5 µM (active)
COc1cc(Nc2ncc3c(n2)-c2ccc(Cl)cc2C(c2c(F)cccc2OC)=NC3)ccc1C(=O)O,Potency,[1],inactive
same,Potency,[5],inactive
same,Potency,[7],20.8 µM (active)
same,Potency,[8],inactive
CS(=O)(=O)Oc1ccc2c(NC(N)=O)c(C(=O)c3ccc(Cl)cc3Cl)oc2c1,Potency,[3],inactive
Fc1ccc(Cl)cc1-c1nc(Nc2ccncc2)c2nccnc2n1,Potency,[3],inactive
same,Potency,[2],inactive
O=C(O)[C@@H](c1ccc(OCc2ccc3ccccc3n2)cc1)C1CCCC1,Potency,[3],inactive
NC(=O)c1ccc(-c2nc(-c3ccc4c(c3)OCCO4)c(-c3ccccn3)[nH]2)cc1,Potency,[3],inactive
Cc1cc([C@@H](C)Nc2ccccc2C(=O)O)c2nc(N3CCOCC3)cc(=O)n2c1,Potency,[1],inactive
same,Potency,[2],8.55 µM (active)
O=C(Nc1nc2ccccc2n1CCN1CCOCC1)c1cccc([N+](=O)[O-])c1,Potency,[1],inactive
same,Potency,[2],18.7 µM (active)
C1COC(NC(C2CC2)C2CC2)=N1,Potency,[3],inactive
same,Potency,[2],inactive
COCC(=O)NCC=Cc1ccc2ncnc(Nc3ccc(Oc4ccc(C)nc4)c(C)c3)c2c1,Potency,[1],inactive
same,Potency,[4],23.3 µM (active)
same,Potency,[6],42.7 µM (active)
same,Potency,[9],16.5 µM (active)
same,Potency,[7],30.2 µM (active)
same,Potency,[8],inactive
O=C(Nc1cccnc1)N1CCC(Cc2cccc(Oc3ccc(C(F)(F)F)cn3)c2)CC1,Potency,[1],inactive
same,Potency,[2],inactive
Cc1n[nH]c(C)c1Cc1sc2c(c1C(=O)N1C[C@H](O)CO1)c(=O)n(C)c(=O)n2CC(C)C,Potency,[3],inactive
Clc1ccc(Nc2nnc(Cc3ccncc3)c3ccccc23)cc1,Potency,[3],inactive
same,Potency,[2],inactive
CNC[C@H](O)c1cccc(O)c1,Potency,[3],inactive
same,Potency,[2],inactive
O=c1[nH]cnc2[nH]ncc12,Potency,[3],inactive
same,Potency,[2],inactive
CCOC(=O)N1CCC(=C2c3ccc(Cl)cc3CCc3cccnc32)CC1,Potency,[2],23.5 µM (active) and 23.7 µM (active)
COc1ccc(-c2ccc3c(N4CCOCC4)nc(N4C[C@@H](C)O[C@@H](C)C4)nc3n2)cc1CO,Potency,[3],inactive
same,Potency,[2],0.743 µM (active)
same,Potency,[4],0.293 µM (active)
same,Potency,[5],5.22 µM (active)
same,Potency,[9],9.27 µM (active)
same,Potency,[8],1.47 µM (active)
C[C@]1(c2nc3c(C(N)=O)cccc3[nH]2)CCCN1,Potency,[10],inactive
same,Potency,[4],inactive
same,Potency,[6],inactive
same,Potency,[9],inactive
same,Potency,[7],inactive
same,Potency,[8],inactive
Cc1c(CN2CCN(C(=O)C(C)C)CC2)sc2c(N3CCOCC3)nc(-c3cnc(N)nc3)nc12,Potency,[3],1.87 µM (active)
same,Potency,[2],0.235 µM (active)
same,Potency,[4],1.47 µM (active)
same,Potency,[6],0.737 µM (active)
CCCS(=O)(=O)Nc1ccc(F)c(C(=O)c2c[nH]c3ncc(Cl)cc23)c1F,Potency,[2],inactive
CCOc1ccn(-c2ccc(F)cc2)c(=O)c1C(=O)Nc1ccc(Oc2ccnc(N)c2Cl)c(F)c1,Potency,[3],inactive
same,Potency,[4],13.1 µM (active)
same,Potency,[5],inactive
same,Potency,[6],inactive
same,Potency,[9],inactive
same,Potency,[7],inactive
same,Potency,[8],14.7 µM (active)
C[C@@H]1CN(Cc2ccc(F)cc2)[C@@H](C)CN1C(=O)c1cc2c(C(=O)C(=O)N(C)C)cn(C)c2cc1Cl,Potency,[2],14.8 µM (active)
COc1cc2nccc(Oc3ccc(NC(=O)NC4CC4)c(Cl)c3)c2cc1C(N)=O,Potency,[3],inactive
same,Potency,[2],5.9 µM (active)
same,Potency,[9],inactive
same,Potency,[7],inactive
same,Potency,[8],inactive
Cn1cnc([N+](=O)[O-])c1Sc1ncnc2nc[nH]c12,Potency,[3],inactive
same,Potency,[4],1.89 µM (active)
same,Potency,[5],inactive
NC(N)=NC(=O)c1nc(Cl)c(N)nc1N,Potency,[3],inactive
same,Potency,[2],inactive
same,Potency,[10],inactive
same,Potency,[4],1.17 µM (active)
same,Potency,[5],inactive
same,Potency,[6],inactive
same,Potency,[9],inactive
same,Potency,[7],inactive
same,Potency,[8],inactive
NC(=O)c1ccc(I)c([N+](=O)[O-])c1,Potency,[3],inactive
same,Potency,[5],inactive
same,Potency,[6],inactive
same,Potency,[9],61.8 µM (active)
same,Potency,[7],inactive
same,Potency,[8],inactive
Cc1c(C)c2c(c(C)c1O)CCC(C)(COc1ccc(CC3SC(=O)NC3=O)cc1)O2 (stereo not given),Potency,[3],inactive
same,Potency,[2],inactive
same,Potency,[10],inactive
same,Potency,[4],inactive
same,Potency,[5],inactive
same,Potency,[6],inactive
same,Potency,[7],inactive
same,Potency,[8],inactive
CCC(C)n1ncn(-c2ccc(N3CCN(c4ccc(OC[C@H]5CO[C@](Cn6cncn6)(c6ccc(Cl)cc6Cl)O5)cc4)CC3)cc2)c1=O (stereo not given in full),Potency,[3],inactive
same,Potency,[2],inactive
same,Potency,[10],inactive
same,Potency,[4],inactive
same,Potency,[6],inactive
same,Potency,[7],inactive
same,Potency,[8],inactive
CCOc1ccc(Cc2cc([C@@H]3O[C@H](CO)[C@@H](O)[C@H](O)[C@@H]3O)ccc2Cl)cc1,Potency,[3],inactive
same,Potency,[2],inactive
CCC(C)(C)C(=O)O[C@H]1C[C@@H](C)C=C2C=C[C@H](C)[C@H](CC[C@@H]3C[C@@H](O)CC(=O)O3)[C@H]21,Potency,[2],inactive
same,Potency,[4],5.22 µM (active)
same,Potency,[5],inactive
same,Potency,[6],inactive
same,Potency,[9],5.85 µM (active)
same,Potency,[7],inactive
COc1ccc(-c2ccc3c(N4CCOC[C@H]4C)nc(N4CCOC[C@H]4C)nc3n2)cc1CO,Potency,[3],inactive
same,Potency,[2],0.0418 µM (active)
same,Potency,[4],0.117 µM (active)
same,Potency,[6],0.293 µM (active)
CCCS(=O)(=O)Nc1ccc(F)c(C(=O)c2c[nH]c3ncc(-c4ccc(Cl)cc4)cc23)c1F,Potency,[4],16.5 µM (active)
same,Potency,[5],inactive
same,Potency,[7],inactive
Cc1ccnc(NS(=O)(=O)c2ccc(NC(=O)Nc3ccc(S(=O)(=O)Nc4nccc(C)n4)cc3)cc2)n1,Potency,[3],inactive
same,Potency,[2],inactive
COc1ccc(-c2oc3cc(OC)ccc3c2C(=O)c2ccc(C#N)cc2)cc1,Potency,[3],inactive
same,Potency,[4],inactive
same,Potency,[5],inactive
same,Potency,[6],inactive
same,Potency,[9],inactive
same,Potency,[8],inactive
Cc1[nH]c(=O)c(C#N)cc1-c1ccncc1,Potency,[3],inactive
same,Potency,[2],inactive
NCCCC(N)(C(=O)O)C(F)F (stereo not given),Potency,[3],inactive
same,Potency,[2],inactive
same,Potency,[10],inactive
same,Potency,[4],inactive
same,Potency,[5],inactive
same,Potency,[6],inactive
same,Potency,[9],inactive
same,Potency,[7],inactive
same,Potency,[8],inactive
